From PubChem
Shown is part of a subset that was picked to be rich in hits.
ST2 IL33 inh – blocks human ST2 binding to IL-33; Q01638; AlphaLISA ST2-Fc/biotin-IL-33 interaction, 1 h; inhibition, % for hits at 17 µM; 2.3% of 78,000 active; AID 1259354; in the data active = inhibition above about 30%
Target sequence (Q01638 whole entry, looked up): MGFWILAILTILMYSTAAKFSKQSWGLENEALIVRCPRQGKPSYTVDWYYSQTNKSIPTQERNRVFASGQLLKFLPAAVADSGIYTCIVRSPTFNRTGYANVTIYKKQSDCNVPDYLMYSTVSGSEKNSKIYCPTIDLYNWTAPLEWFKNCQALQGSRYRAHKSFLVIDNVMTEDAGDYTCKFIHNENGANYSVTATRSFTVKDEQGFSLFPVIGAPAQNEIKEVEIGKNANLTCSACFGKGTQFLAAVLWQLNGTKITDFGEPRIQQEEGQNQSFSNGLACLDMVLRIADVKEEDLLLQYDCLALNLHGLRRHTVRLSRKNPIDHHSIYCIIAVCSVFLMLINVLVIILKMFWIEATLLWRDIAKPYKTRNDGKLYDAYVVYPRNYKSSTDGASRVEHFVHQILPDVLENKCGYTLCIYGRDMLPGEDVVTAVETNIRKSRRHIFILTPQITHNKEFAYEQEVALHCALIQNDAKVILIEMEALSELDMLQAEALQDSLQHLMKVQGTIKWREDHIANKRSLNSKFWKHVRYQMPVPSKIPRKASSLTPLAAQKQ
* = called active by the depositor; ! = not confirmed by another sample.

What do the screens show for `COc1ccc(-c2nc3s/c(=C\c4ccc(OC)c(OC)c4)c(=O)n3n2)cc1`?
ST2 IL33 inh: 38%*

Results for O=Cc1ccc(S(=O)(=O)c2ccc(Cl)cc2)cc1 ?
ST2 IL33 inh: inactive

Results for Cc1cc2c(c(=O)[nH]1)C(=O)O/C2=C\c1cccs1 ?
ST2 IL33 inh: inactive

How did NNC(=O)CN1CCN(Cc2ccc3c(c2)OCO3)CC1 do in these assays?
ST2 IL33 inh: inactive

Results for COc1ccc(NC(=O)C(Cl)(Cl)Cl)c([N+](=O)[O-])c1 ?
ST2 IL33 inh: 34%*

What do the screens show for `COc1ccc(CN2CC(OC)CN(C(=O)c3ccc(N(C)C)cc3)CC2=O)cc1` (configuration not stated)?
ST2 IL33 inh: inactive

How did CCN(CC)S(=O)(=O)c1ccc(C(=O)N=c2sc3ccccc3n2C)cc1 do in these assays?
ST2 IL33 inh: inactive

Results for Cc1ccccc1CN1CCC(CNC(=O)c2cccn(C)c2=O)C1 (configuration not stated) ?
ST2 IL33 inh: inactive

How did O=C(NCCCN1CCCCCC1)c1cc2cc3ccc(Cl)cc3nc2o1 do in these assays?
ST2 IL33 inh: 44%*!

Results for Cc1cc(C(F)(F)F)nc(N2CCOCC2)n1 ?
ST2 IL33 inh: inactive

How did COC(=O)c1c(C)oc2ccc(OC(=O)c3ccco3)cc12 do in these assays?
ST2 IL33 inh: inactive

How did C=CCN(C(=O)CSc1cc(=O)n(C)c2cc(Cl)ccc12)c1ccccc1 do in these assays?
ST2 IL33 inh: inactive

What do the screens show for `CN(Cc1ccc(Sc2nncn2C)o1)C1CCCN(Cc2ccccc2F)C1` (configuration not stated)?
ST2 IL33 inh: inactive

Results for Cc1ccccc1CSC1=NCCN1C(=O)c1cccc(F)c1 ?
ST2 IL33 inh: inactive

What do the screens show for `O=C(C[C@@H]1O[C@H](CNS(=O)(=O)c2ccccc2)[C@@H](O)[C@H]1O)NCc1ccc(F)cc1`?
ST2 IL33 inh: inactive

What do the screens show for `COc1cc(C2Oc3ccccc3C=C2[N+](=O)[O-])ccc1OCc1ccccc1` (configuration not stated)?
ST2 IL33 inh: 46%*

Results for Cc1ccccc1C(=O)Nc1cc2cccc([N+](=O)[O-])c2oc1=O ?
ST2 IL33 inh: inactive

Results for Cc1ccc2nc(N3CCN(CC(=O)NC(C)C)CC3)cc(C)c2c1 ?
ST2 IL33 inh: inactive

What do the screens show for `O=C(Nc1cccc(Cl)c1)c1nn(-c2ccc(Cl)cc2)c(=O)c2ccccc12`?
ST2 IL33 inh: inactive

Results for Cc1ccc(N2NC(=O)/C(=C/c3ccc(-c4cccc([N+](=O)[O-])c4)o3)C2=O)cc1C ?
ST2 IL33 inh: 61%*

What do the screens show for `CCNc1ccnc(-c2cccc3[nH]ccc23)n1`?
ST2 IL33 inh: inactive

What do the screens show for `CCOC(=O)CN1C(=O)CSc2ccc(S(=O)(=O)N3CCC(C)CC3)cc21`?
ST2 IL33 inh: inactive

What do the screens show for `CCN1CCN(c2nc3c(c(=O)n(C)c(=O)n3C)n2CCSc2nc3ccccc3o2)CC1`?
ST2 IL33 inh: inactive

How did N#C/C(=C\Nc1ccc(S(N)(=O)=O)cc1)c1nc(-c2ccc(Cl)cc2)cs1 do in these assays?
ST2 IL33 inh: inactive

What do the screens show for `CC(Cn1cnc2ccccc21)C(=O)O` (configuration not stated)?
ST2 IL33 inh: inactive

Results for c1cnc(-c2cc(NC3CCNCC3)nc3[nH]ccc23)nc1 ?
ST2 IL33 inh: 41%*

Results for COc1ccc2cc3cc(C(=O)Nc4ccc(F)cc4Cl)oc3nc2c1 ?
ST2 IL33 inh: inactive

How did CCn1nc(-c2ccc(OC)c(OC)c2)c2c(=O)n(C)c(=O)[nH]c21 do in these assays?
ST2 IL33 inh: inactive

How did O=C(Nc1ccc(F)c(Cl)c1)c1cc(-c2ccc3c(c2)OCO3)on1 do in these assays?
ST2 IL33 inh: inactive

How did COc1cc(C(=O)Nc2ccc3c(c2)OCO3)cc(OC)c1OC do in these assays?
ST2 IL33 inh: inactive

What do the screens show for `C=CCNc1nc(-c2ccc([N+](=O)[O-])cc2)nc2ccccc12`?
ST2 IL33 inh: inactive

How did CC(=O)N1CCc2cc(S(=O)(=O)Nc3cccc([N+](=O)[O-])c3)ccc21 do in these assays?
ST2 IL33 inh: inactive

What do the screens show for `COC(=O)[C@@H]1C[C@@H](NC(=O)c2cc(N)ccn2)CN1C`?
ST2 IL33 inh: inactive

How did O=[N+]([O-])c1ccc(CN2C[C@H](O)C[C@H]2c2nc(-c3ccc(C(F)(F)F)cc3)no2)cc1 do in these assays?
ST2 IL33 inh: inactive

How did Cc1ccc(C2Nc3c(ccc(C(=O)O)c3C)C3C=CCC32)cc1 (configuration not stated) do in these assays?
ST2 IL33 inh: inactive

What do the screens show for `CCCCN(C)c1nc(-c2ccc([N+](=O)[O-])cc2)nc2ccccc12`?
ST2 IL33 inh: 39%*

How did Cc1cccc(-n2ncc3c(Nc4ccc(Br)cc4)ncnc32)c1 do in these assays?
ST2 IL33 inh: inactive

What do the screens show for `Cc1ccc(-c2noc(C(C)NC3CCSCC3)n2)cc1` (configuration not stated)?
ST2 IL33 inh: inactive

Results for Cc1ccc(C(=O)Cn2c(C)csc2=Nc2ccccc2)cc1 ?
ST2 IL33 inh: 41%*

Results for CC(C)c1ccc2cc(C(=O)N(C)[C@@H]3CS(=O)(=O)C[C@H]3O)[nH]c2c1 ?
ST2 IL33 inh: inactive

What do the screens show for `CCC(C(=O)Nc1ccc(S(=O)(=O)N2CCOCC2)cc1)c1ccccc1` (configuration not stated)?
ST2 IL33 inh: inactive

What do the screens show for `O=C1Nc2ccccc2/C1=C\c1c(Cl)cccc1Cl`?
ST2 IL33 inh: inactive

Results for CCSc1nc2ccc([N+](=O)[O-])cc2[nH]1 ?
ST2 IL33 inh: inactive

How did Cc1ccc2ccc(C(Nc3ccccn3)c3cccnc3)c(O)c2n1 (configuration not stated) do in these assays?
ST2 IL33 inh: inactive

What do the screens show for `C=CCNC(=O)CN(Cc1ccc(F)cc1)S(=O)(=O)c1ccc(Cl)cc1`?
ST2 IL33 inh: inactive

Results for Cc1ccc(CNS(=O)(=O)NCc2ccccc2)c(F)c1F ?
ST2 IL33 inh: inactive

What do the screens show for `O=S(=O)(c1ccc(Cl)cc1)N(CCCN1CCOCC1)Cc1cccs1`?
ST2 IL33 inh: inactive

What do the screens show for `O=[N+]([O-])c1ccc(CN2C[C@H](O)C[C@H]2c2nc(-c3ccc(OC(F)(F)F)cc3)no2)cc1`?
ST2 IL33 inh: inactive

What do the screens show for `COc1ccc(Cc2nnc(NCc3ccco3)[nH]c2=O)cc1`?
ST2 IL33 inh: inactive

Results for CCCCNC(=O)C1(O)c2cc(Br)ccc2NC(=O)N1c1ccccc1 (configuration not stated) ?
ST2 IL33 inh: inactive

Results for O=C(c1ccccc1)c1ccc(N2CCN(C(=O)c3cccc(F)c3)CC2)c(F)c1 ?
ST2 IL33 inh: inactive

Results for COc1ccc(N2C(=N)S/C(=C\c3ccccc3[N+](=O)[O-])C2=O)cc1 ?
ST2 IL33 inh: 36%*

How did COc1cccc(OC)c1C(=O)N1CCN=C1SCc1c(F)cccc1Cl do in these assays?
ST2 IL33 inh: inactive

Results for Nc1c(Cl)cc(Cl)cc1[N+](=O)[O-] ?
ST2 IL33 inh: 37%*

What do the screens show for `CCO[C@H]1COC[C@@H]1NC(=O)c1cnn2ccn(C)c12`?
ST2 IL33 inh: inactive

What do the screens show for `COC(=O)c1ccc(C(=O)Nc2sc3c(c2C#N)CCCCC3)cc1`?
ST2 IL33 inh: inactive

How did COc1cc(NC(=O)NC[C@H]2O[C@@H](CO)[C@@H](O)[C@H]2N2CCN(C)CC2)cc(OC)c1 do in these assays?
ST2 IL33 inh: inactive
